Results: PubChem BioAssay (NCI)
About 83,000 compounds went through this panel and 20% of them were active in at least one assay; those are over-represented in the sample as a whole.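 Cells were grown in 96-well plates and exposed to the test compound at a single concentration for 48 hours; results are reported as percent growth, with values below 10 considered active.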 A number with no mark means an inactive call. The source made the active and inactive calls.

system: MDA-MB-468 breast; test: NCI-60 one-dose screen, 48 h (100 = growth as untreated, 0 = no growth, -100 = all killed); details: 10 µM unless noted

| Structure (SMILES) | growth |
| --- | --- |
| NS(=O)(=O)c1ccc(C(=O)N=Nc2c(O)[nH]c3c(F)cccc23)cc1 | 96.3% |
| Cc1ccc(-c2cc(C(=O)N3N=C(c4ccc(N)cc4)CC3c3ccc(Cl)cc3)c3ccccc3n2)cc1 (configuration not stated) | 14.1% |
| O=C(O)c1ccc(CO)o1 | 103% |
| Cc1ccc(S(=O)(=O)N(CCc2ccc(Cl)cc2)S(=O)(=O)c2ccc(C)cc2)cc1 | 73.8% |
| CC(C)C[C@H](NC(=O)Cn1ccc2ccccc2c1=O)B(O)O | 0.399% (active) |
| COc1cc(/C=C(/c2ccccc2)[N+](=O)[O-])c(OC)c2c1OCO2 | -81.4% (active) |
| COc1ccc(/C=C/C(=O)c2ccc(NC(=O)CSc3nnc(-c4ccc(OC)c(OC)c4)n3-c3ccccc3)cc2)cc1 | 60.2% |
| COc1cccc(NC(=O)c2sc3nc4c(cc3c2N)C(=O)CCC4)c1 | 49.5% |
| Cn1c(=O)c2c(nc(N/N=C/c3ccccc3Cl)n2C)n(C)c1=O | 102% |
| Cc1cccc(-n2c(C)nc3ccc(NC(=O)NCCCl)cc3c2=O)c1 | 92.7% |
| CCC(C)[C@H]1O[C@]2(CC[C@@H]1C)C[C@@H]1C[C@@H](C/C=C(\C)[C@@H](OC3C[C@H](OC)C(O[C@H]4C[C@H](OC)[C@@H](O)[C@H](C)O4)[C@H](C)O3)[C@@H](C)/C=C/C=C3\CO[C@@H]4[C@H](O)C(C)=C[C@@H](C(=O)O1)[C@]34O)O2 (some centres not stated) | 10.5% |
| COc1ccc(Nc2cc(C)nc(NCc3ccccc3)n2)cc1 | 49.9% |
